Test systems include SK-MEL-2 melanoma; EKVX NSCLC; SN12C renal; UO-31 renal; TK-10 renal; ACHN renal; CAKI-1 renal; A498 renal; CCRF-CEM leukemia; MOLT-4 leukemia; SR leukemia; OVCAR-8 ovarian; OVCAR-5 ovarian; OVCAR-4 ovarian; SK-OV-3 ovarian; IGROV1 ovarian; OVCAR-3 ovarian; HS 578T breast; NCI/ADR-RES ovarian.
What all share (experiment): NCI-60 one-dose screen, 48 h (100 = growth as untreated, 0 = no growth, -100 = all killed)
Settings in all cases: 10 µM unless noted

About 83,000 compounds went through this panel and 20% of them were active in at least one assay; those are over-represented in the sample as a whole.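 Percent growth is the endpoint: 0 to 100 indicates growth inhibition (40 means 60% inhibition), 0 means no net growth, and negative values indicate cell death.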 Active and inactive are the calls of the source. The calls were made as follows: active = growth percent below 10; inactive = the rest.

Take `COc1cc(/C=C/c2ccccc2)cc(OC)c1`: the growth with SK-MEL-2 melanoma is 93.7% (inactive); in the assay with EKVX NSCLC, 78.9% (inactive); in the assay with SN12C renal, 100% (inactive); in the assay on UO-31 renal it was 80.1% (inactive); in the assay on TK-10 renal, 95.9% (inactive); in the assay on ACHN renal, 96.6% (inactive). In addition, the growth with CAKI-1 renal was 81.3% (inactive); in the assay on A498 renal it was 88.7% (inactive); in the assay with CCRF-CEM leukemia it was 108% (inactive); in the assay with MOLT-4 leukemia, 89.3% (inactive); in the assay on SR leukemia, 86.7% (inactive); in the assay with OVCAR-8 ovarian, 97.7% (inactive). The growth was 95.6% (inactive) with OVCAR-5 ovarian; 105% (inactive) in the assay with OVCAR-4 ovarian; 106% (inactive) in the assay with SK-OV-3 ovarian; 84.6% (inactive) in the assay on IGROV1 ovarian; 105% (inactive) with OVCAR-3 ovarian; 104% (inactive) in the assay with HS 578T breast. Moreover, in the assay on NCI/ADR-RES ovarian, the growth was 99.6% (inactive).
With `O=c1cc(SCc2ccccc2)nc[nH]1`, the growth is 111% (inactive) in the assay with SK-MEL-2 melanoma; 94.9% (inactive) in the assay with EKVX NSCLC; 120% (inactive) with SN12C renal; 103% (inactive) in the assay with UO-31 renal; 108% (inactive) in the assay with TK-10 renal; 108% (inactive) in the assay on ACHN renal. In addition, the growth in the assay on CAKI-1 renal is 85.6% (inactive); in the assay with A498 renal, 113% (inactive); in the assay with CCRF-CEM leukemia it was 98.5% (inactive); in the assay with MOLT-4 leukemia it was 89.4% (inactive); with SR leukemia, 127% (inactive); in the assay with OVCAR-8 ovarian it was 117% (inactive). Moreover, the growth in the assay with OVCAR-5 ovarian is 93.5% (inactive); with OVCAR-4 ovarian, 117% (inactive); in the assay with IGROV1 ovarian, 111% (inactive); in the assay with OVCAR-3 ovarian, 114% (inactive); in the assay on HS 578T breast, 119% (inactive); in the assay with NCI/ADR-RES ovarian it was 101% (inactive).
Turning to `O=C(CCN1C(=O)/C(=C/c2ccc(O)cc2)SC1=S)Nc1ccccc1`, the growth in the assay on SK-MEL-2 melanoma was 111% (inactive); in the assay on EKVX NSCLC, 100% (inactive); in the assay with SN12C renal, 87.6% (inactive); with UO-31 renal, 67% (inactive); in the assay on TK-10 renal, 102% (inactive); in the assay on ACHN renal it was 92% (inactive). Also, the growth was 97.1% (inactive) in the assay with CAKI-1 renal; 97.8% (inactive) with A498 renal; 72.2% (inactive) with CCRF-CEM leukemia; 85.5% (inactive) with MOLT-4 leukemia; 119% (inactive) in the assay on SR leukemia; 94.6% (inactive) in the assay with OVCAR-8 ovarian. Also, the growth is 106% (inactive) in the assay on OVCAR-5 ovarian; 89.6% (inactive) with OVCAR-4 ovarian; 94.6% (inactive) with IGROV1 ovarian; 108% (inactive) in the assay on OVCAR-3 ovarian; 93.3% (inactive) in the assay on HS 578T breast; 99.1% (inactive) in the assay with NCI/ADR-RES ovarian.
On to `N#CC1=C(N)Oc2c(sc3c(Br)cccc23)C1c1ccc(Br)cc1` (centres undefined), for which the growth is 8.78% (active) in the assay on SK-MEL-2 melanoma; 45.6% (inactive) with EKVX NSCLC; 25.8% (inactive) with SN12C renal; 36.3% (inactive) with UO-31 renal; 54.6% (inactive) in the assay with TK-10 renal; 56% (inactive) in the assay on ACHN renal. Also, the growth was 32.8% (inactive) with CAKI-1 renal; 23.9% (inactive) in the assay with A498 renal; 10.1% (inactive) in the assay with CCRF-CEM leukemia; 7.14% (active) in the assay on MOLT-4 leukemia; 4.23% (active) in the assay on SR leukemia; 36.1% (inactive) in the assay on OVCAR-8 ovarian. The growth in the assay on OVCAR-5 ovarian is 56.3% (inactive); in the assay on SK-OV-3 ovarian, 36% (inactive); in the assay with OVCAR-3 ovarian, -8.57% (active); in the assay with HS 578T breast, 14.1% (inactive); with NCI/ADR-RES ovarian it was 2.32% (active).
In the case of `O=C(Nc1ccc(F)cc1F)c1cc(F)ccc1O`, the growth in the assay on SK-MEL-2 melanoma is -20% (active); in the assay with EKVX NSCLC it was 64.2% (inactive); in the assay with SN12C renal it was -3.45% (active); in the assay with UO-31 renal it was -16.1% (active); in the assay with TK-10 renal it was 22.9% (inactive); with ACHN renal, 7.4% (active). Also, the growth was 3.45% (active) with CAKI-1 renal; -37.5% (active) in the assay with A498 renal; 30.4% (inactive) in the assay on CCRF-CEM leukemia; 5.84% (active) in the assay with MOLT-4 leukemia; 4.78% (active) with SR leukemia; 14.9% (inactive) in the assay on OVCAR-8 ovarian. For the same compound, the growth with OVCAR-5 ovarian is 23.3% (inactive); with SK-OV-3 ovarian, 4.34% (active); in the assay with IGROV1 ovarian, 21.4% (inactive); in the assay with OVCAR-3 ovarian it was 1.72% (active); in the assay on HS 578T breast it was 12% (inactive); in the assay on NCI/ADR-RES ovarian it was 6.3% (active).
Regarding `O=C1c2cccc3cccc(c23)C(=O)N1Nc1nc(N2CCOCC2)nc(N2CCN(c3ccccc3)CC2)n1`, the growth with SK-MEL-2 melanoma is 59.9% (inactive); with EKVX NSCLC it was 50% (inactive); in the assay on SN12C renal it was 64.8% (inactive); in the assay with UO-31 renal, 29.9% (inactive); in the assay on TK-10 renal, 96% (inactive); in the assay on ACHN renal it was 41.2% (inactive). Moreover, the growth in the assay with CAKI-1 renal is 41.2% (inactive); in the assay with A498 renal it was -3.12% (active); in the assay with CCRF-CEM leukemia it was 56.9% (inactive); in the assay with MOLT-4 leukemia it was 42% (inactive); in the assay with SR leukemia, 23.7% (inactive); in the assay with OVCAR-8 ovarian, 71.6% (inactive). Also, the growth in the assay with OVCAR-5 ovarian was 83.8% (inactive); in the assay with OVCAR-4 ovarian, 79.9% (inactive); in the assay on IGROV1 ovarian it was 32.9% (inactive); with OVCAR-3 ovarian it was 11.2% (inactive); with HS 578T breast, 42.9% (inactive); with NCI/ADR-RES ovarian it was 37.8% (inactive).
As to `NCCCNc1nc2ccccc2c2c(=O)c3cccc(F)c3sc12`, the growth is 94.6% (inactive) in the assay on SK-MEL-2 melanoma; 60.4% (inactive) in the assay on EKVX NSCLC; 43.4% (inactive) in the assay on SN12C renal; 16.4% (inactive) with UO-31 renal; 54.2% (inactive) in the assay with TK-10 renal; 8.21% (active) with ACHN renal. Further, the growth in the assay on CAKI-1 renal is 1.7% (active); in the assay with A498 renal, 29.4% (inactive); in the assay with CCRF-CEM leukemia it was 9.26% (active); with MOLT-4 leukemia, -14.7% (active); with SR leukemia it was -16.7% (active); in the assay on OVCAR-8 ovarian, 29% (inactive). For the same compound, the growth is 66.9% (inactive) in the assay with OVCAR-5 ovarian; 26.2% (inactive) with OVCAR-4 ovarian; 32.5% (inactive) in the assay with IGROV1 ovarian; 18.5% (inactive) in the assay on OVCAR-3 ovarian; 52.4% (inactive) in the assay with HS 578T breast; 30.3% (inactive) in the assay on NCI/ADR-RES ovarian.
Regarding `COc1ccc2sc3c(NCCCNCCO)nc4ccccc4c3c(=O)c2c1`, the growth with SK-MEL-2 melanoma was 102% (inactive); with EKVX NSCLC, 67.2% (inactive); in the assay on SN12C renal, 62% (inactive); with UO-31 renal, 46.4% (inactive); with TK-10 renal, 75% (inactive); in the assay on ACHN renal, 57.7% (inactive). In addition, the growth with CAKI-1 renal is 44% (inactive); with A498 renal, 38.1% (inactive); in the assay on CCRF-CEM leukemia, 2.35% (active); with MOLT-4 leukemia it was 16.4% (inactive); with SR leukemia, -46.9% (active); with OVCAR-8 ovarian, 54.6% (inactive). For the same compound, the growth in the assay with OVCAR-5 ovarian was 84.2% (inactive); in the assay on SK-OV-3 ovarian it was 85.7% (inactive); with IGROV1 ovarian, 45.9% (inactive); in the assay on OVCAR-3 ovarian, 0.904% (active); in the assay with HS 578T breast, 53% (inactive); in the assay on NCI/ADR-RES ovarian, 63.8% (inactive).

The values are drawn from PubChem BioAssay (NCI).
